Experimental data published in the supplement of paper PMC11732987, “Enantioselective OTUD7B fragment discovery through chemoproteomics screening and high-throughput optimisation” (Communications Chemistry, 2025).

Tests used:
Assay in all cases: log2 ratio of Biotin-Ahx-Ub-VS probe labelling (fragment/DMSO); higher = less target engagement (more negative = stronger competition), active = hit call of the paper (q ≤ 0.05, log2 ratio ≤ -1)
Settings in all cases: compound concentration: 200 uM; treatment time: 3 h
USP34 = USP34 (UniProt Q70CQ2)
Procedure, shortened: (§1)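 HEK293T lysate in Tris/CHAPS/IGEPAL buffer with protease inhibitors (495 µg per sample) was given fragment at 200 µM or vehicle for 3 h, in triplicate. It then received Biotin-Ahx-Ub-VS at 0.5 µM final for 1 h. Labelled DUBs were NeutrAvidin-enriched, digested with LysC and trypsin, and run by diaPASEF LC-MS/MS. Values are average log2 fragment/vehicle ratios by unpaired t-test on global-median-normalised Spectronaut quantities of proteins with ≥2 unique peptides.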

USP36 = biological target: T1, USP36 (UniProt Q9P275)
T1 sequence (whole entry): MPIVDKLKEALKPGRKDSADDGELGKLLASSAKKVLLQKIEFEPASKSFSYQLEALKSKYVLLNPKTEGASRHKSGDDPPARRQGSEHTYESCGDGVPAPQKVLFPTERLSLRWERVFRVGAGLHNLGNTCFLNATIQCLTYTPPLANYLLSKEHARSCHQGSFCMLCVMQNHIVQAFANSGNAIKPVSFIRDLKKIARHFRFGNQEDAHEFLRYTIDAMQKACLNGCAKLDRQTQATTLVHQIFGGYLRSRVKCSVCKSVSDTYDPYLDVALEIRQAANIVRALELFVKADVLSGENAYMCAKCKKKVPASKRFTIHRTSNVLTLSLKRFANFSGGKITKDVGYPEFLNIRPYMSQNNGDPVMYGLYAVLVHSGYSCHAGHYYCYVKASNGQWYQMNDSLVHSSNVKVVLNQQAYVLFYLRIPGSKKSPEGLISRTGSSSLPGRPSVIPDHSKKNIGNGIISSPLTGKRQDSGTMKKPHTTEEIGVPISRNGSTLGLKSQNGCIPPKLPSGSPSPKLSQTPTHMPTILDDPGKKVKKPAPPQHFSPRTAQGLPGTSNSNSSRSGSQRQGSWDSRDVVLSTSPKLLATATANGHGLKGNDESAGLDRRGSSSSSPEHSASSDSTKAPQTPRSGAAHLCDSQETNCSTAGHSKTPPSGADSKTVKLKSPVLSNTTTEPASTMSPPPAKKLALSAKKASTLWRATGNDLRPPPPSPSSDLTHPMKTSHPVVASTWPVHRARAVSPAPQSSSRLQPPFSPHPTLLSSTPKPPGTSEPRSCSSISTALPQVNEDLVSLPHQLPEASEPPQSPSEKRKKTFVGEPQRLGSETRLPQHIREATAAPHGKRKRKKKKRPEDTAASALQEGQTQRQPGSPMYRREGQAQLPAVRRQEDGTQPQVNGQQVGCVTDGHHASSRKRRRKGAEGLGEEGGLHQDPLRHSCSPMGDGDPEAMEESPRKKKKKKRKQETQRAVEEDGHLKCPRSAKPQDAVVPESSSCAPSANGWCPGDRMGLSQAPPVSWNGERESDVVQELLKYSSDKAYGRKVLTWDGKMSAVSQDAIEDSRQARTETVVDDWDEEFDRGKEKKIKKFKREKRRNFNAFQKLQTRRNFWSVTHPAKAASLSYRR
Procedure, shortened: as §1

USP38 = biological target: T2, USP38 (UniProt Q8NB14)
T2 sequence (whole entry): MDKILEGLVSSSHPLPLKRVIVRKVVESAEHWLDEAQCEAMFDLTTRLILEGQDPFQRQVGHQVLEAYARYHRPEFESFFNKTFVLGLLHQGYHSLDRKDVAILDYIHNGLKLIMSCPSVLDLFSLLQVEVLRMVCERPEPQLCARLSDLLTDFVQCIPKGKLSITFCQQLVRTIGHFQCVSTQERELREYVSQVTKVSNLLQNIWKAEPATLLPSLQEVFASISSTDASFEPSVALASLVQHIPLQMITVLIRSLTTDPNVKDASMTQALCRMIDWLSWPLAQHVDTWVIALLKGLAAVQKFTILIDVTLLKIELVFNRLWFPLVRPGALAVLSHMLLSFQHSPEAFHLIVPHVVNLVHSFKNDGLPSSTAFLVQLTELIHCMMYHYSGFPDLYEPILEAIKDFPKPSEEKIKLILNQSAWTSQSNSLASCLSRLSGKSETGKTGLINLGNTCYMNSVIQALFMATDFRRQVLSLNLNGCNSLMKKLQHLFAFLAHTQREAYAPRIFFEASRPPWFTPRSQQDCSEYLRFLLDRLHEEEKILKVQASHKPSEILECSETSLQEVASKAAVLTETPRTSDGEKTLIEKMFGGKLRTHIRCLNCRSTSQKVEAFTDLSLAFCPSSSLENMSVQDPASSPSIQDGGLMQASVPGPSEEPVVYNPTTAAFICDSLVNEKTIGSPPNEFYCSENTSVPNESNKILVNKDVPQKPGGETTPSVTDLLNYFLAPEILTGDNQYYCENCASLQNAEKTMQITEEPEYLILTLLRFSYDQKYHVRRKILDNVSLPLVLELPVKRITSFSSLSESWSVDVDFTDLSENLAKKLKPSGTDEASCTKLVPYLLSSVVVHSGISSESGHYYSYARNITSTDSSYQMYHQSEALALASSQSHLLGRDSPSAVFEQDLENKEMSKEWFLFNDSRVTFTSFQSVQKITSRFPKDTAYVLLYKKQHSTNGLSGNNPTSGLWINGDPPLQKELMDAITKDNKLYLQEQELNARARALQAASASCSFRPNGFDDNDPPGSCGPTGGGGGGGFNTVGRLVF
Procedure, shortened: as §1

USP39 = biological target: T3, USP39 (UniProt Q53GS9)
T3 sequence (whole entry): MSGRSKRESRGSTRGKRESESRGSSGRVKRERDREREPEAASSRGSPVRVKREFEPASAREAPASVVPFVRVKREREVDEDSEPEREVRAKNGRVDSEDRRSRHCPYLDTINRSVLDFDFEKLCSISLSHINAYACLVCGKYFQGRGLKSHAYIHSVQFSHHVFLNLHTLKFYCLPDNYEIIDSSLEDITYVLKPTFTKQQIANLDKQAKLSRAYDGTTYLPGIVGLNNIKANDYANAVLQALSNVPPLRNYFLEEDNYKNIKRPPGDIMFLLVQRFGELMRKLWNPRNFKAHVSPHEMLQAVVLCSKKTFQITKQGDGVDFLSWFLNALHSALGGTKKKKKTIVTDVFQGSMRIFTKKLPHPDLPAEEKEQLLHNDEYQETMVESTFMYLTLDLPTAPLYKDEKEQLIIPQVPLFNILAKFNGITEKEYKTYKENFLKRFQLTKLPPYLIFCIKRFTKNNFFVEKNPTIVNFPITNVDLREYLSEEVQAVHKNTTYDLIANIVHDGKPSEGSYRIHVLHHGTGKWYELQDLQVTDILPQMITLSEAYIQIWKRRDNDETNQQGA
Procedure, shortened: as §1

USP4 = biological target: T4, USP4 (UniProt Q13107)
T4 sequence (whole entry): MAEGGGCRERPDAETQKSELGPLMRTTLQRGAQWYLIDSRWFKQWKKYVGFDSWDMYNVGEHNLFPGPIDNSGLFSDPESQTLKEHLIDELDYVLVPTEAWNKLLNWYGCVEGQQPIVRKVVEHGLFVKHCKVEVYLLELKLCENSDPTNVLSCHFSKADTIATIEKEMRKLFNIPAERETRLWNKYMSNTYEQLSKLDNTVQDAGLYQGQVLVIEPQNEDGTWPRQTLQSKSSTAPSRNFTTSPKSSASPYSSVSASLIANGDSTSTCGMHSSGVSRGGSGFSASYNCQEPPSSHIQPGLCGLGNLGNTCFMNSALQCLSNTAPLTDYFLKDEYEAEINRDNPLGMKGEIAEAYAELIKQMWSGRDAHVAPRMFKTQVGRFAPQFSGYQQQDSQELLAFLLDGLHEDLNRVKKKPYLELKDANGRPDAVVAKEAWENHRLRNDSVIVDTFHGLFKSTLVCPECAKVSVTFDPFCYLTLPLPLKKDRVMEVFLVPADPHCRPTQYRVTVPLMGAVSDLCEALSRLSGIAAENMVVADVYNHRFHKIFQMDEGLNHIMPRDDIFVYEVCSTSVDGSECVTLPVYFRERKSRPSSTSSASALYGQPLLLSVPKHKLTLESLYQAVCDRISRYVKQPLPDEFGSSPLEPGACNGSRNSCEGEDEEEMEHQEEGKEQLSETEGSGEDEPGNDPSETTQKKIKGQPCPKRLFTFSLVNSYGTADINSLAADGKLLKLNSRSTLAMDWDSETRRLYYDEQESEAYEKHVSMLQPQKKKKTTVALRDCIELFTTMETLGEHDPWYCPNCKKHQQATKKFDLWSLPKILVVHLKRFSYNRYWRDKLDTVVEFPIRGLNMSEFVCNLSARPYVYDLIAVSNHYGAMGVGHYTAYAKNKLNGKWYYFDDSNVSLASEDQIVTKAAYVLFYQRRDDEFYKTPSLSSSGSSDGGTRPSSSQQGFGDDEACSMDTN
Procedure, shortened: as §1

Measured: log2 ratio of Biotin-Ahx-Ub-VS probe labelling

Sequence of USP34 (Q70CQ2 whole entry, the tested form may be a part): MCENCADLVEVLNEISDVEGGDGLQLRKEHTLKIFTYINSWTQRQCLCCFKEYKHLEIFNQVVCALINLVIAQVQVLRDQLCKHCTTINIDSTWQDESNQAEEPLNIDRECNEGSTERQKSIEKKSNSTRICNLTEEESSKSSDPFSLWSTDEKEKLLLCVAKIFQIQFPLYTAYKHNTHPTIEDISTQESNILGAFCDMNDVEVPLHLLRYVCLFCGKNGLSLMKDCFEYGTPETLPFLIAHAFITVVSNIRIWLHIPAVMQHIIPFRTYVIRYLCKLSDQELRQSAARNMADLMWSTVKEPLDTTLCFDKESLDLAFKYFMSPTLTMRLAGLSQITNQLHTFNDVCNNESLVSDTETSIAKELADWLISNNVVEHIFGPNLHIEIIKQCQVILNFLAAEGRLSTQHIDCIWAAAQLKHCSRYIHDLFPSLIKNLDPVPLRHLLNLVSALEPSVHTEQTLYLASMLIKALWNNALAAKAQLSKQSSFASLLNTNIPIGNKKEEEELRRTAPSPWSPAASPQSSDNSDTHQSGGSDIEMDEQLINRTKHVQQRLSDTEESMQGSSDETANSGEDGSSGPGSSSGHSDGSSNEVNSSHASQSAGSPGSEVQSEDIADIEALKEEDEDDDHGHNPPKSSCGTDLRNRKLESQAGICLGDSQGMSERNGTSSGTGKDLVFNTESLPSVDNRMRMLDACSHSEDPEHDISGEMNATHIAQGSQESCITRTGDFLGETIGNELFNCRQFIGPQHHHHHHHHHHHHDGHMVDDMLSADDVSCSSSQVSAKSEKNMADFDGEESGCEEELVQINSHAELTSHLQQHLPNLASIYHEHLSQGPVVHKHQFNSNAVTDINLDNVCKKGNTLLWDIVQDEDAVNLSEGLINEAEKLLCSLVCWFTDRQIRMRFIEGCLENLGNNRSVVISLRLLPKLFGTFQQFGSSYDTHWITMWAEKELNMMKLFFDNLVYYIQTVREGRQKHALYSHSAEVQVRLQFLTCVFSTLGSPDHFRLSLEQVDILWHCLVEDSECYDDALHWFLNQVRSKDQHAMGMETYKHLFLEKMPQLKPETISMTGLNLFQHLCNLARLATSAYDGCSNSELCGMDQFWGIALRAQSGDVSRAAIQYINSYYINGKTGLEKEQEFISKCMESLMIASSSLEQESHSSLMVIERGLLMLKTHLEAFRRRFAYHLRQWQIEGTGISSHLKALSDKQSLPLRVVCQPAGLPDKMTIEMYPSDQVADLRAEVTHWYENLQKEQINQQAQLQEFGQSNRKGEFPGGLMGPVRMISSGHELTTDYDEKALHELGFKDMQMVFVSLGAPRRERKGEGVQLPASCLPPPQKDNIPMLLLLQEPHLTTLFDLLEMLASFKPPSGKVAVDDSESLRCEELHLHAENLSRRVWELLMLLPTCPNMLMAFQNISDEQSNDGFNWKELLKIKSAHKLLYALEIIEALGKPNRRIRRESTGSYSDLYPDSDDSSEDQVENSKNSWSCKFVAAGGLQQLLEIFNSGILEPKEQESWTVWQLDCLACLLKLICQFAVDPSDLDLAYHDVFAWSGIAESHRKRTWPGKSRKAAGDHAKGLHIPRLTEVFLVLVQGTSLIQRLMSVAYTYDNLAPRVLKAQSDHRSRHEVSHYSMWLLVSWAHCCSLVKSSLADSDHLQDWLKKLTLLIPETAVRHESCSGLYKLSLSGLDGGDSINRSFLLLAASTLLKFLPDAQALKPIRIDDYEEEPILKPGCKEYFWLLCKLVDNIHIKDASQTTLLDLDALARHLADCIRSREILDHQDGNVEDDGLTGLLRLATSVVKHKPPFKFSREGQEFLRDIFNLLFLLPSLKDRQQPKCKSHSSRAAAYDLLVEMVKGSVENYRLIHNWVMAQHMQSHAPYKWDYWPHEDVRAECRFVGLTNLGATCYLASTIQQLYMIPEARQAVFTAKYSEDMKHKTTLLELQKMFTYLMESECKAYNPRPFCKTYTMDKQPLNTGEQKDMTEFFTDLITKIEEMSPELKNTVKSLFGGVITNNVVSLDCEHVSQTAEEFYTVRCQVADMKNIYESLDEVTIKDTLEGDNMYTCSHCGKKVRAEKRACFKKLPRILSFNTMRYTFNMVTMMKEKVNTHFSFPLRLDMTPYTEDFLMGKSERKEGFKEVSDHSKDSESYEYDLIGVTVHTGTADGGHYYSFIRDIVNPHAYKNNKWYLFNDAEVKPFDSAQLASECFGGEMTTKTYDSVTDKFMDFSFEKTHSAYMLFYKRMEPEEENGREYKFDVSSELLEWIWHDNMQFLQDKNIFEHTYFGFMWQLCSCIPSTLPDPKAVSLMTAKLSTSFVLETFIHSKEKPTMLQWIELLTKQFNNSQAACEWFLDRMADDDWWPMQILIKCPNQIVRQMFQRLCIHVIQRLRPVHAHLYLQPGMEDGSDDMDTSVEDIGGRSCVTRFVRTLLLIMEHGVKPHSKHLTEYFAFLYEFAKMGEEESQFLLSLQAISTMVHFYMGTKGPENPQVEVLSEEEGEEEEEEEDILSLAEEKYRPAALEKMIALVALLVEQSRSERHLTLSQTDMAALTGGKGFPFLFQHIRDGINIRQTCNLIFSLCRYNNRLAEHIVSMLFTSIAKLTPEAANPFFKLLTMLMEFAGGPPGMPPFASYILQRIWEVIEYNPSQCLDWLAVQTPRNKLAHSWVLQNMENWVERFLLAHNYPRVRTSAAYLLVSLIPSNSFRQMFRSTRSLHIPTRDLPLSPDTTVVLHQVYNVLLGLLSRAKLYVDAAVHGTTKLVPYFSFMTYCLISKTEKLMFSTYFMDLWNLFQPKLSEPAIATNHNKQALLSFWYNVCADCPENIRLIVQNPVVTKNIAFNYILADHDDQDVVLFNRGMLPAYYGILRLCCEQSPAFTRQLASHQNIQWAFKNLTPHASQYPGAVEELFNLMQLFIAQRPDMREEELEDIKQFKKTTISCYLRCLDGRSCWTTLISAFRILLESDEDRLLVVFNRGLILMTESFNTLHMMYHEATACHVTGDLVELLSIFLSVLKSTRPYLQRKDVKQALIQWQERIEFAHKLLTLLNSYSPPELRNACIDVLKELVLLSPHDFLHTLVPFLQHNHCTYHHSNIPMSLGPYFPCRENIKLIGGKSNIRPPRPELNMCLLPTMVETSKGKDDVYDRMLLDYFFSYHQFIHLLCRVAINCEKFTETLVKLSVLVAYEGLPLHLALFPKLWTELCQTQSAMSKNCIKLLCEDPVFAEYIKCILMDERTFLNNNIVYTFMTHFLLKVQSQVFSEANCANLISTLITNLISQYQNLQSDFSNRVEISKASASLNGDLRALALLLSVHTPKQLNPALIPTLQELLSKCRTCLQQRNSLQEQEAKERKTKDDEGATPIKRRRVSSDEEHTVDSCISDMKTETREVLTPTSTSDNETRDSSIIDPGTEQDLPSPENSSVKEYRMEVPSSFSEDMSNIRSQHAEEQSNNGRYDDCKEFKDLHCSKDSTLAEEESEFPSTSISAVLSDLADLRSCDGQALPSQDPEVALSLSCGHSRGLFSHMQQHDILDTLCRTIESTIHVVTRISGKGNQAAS

O=C(CCl)NCc1ccc(N2CCOCC2)nc1
inactive: USP34 -0.0991 | USP36 -0.161 | USP38 -0.0678 | USP39 -0.00187 | USP4 0.0133
